Laboratory results: ChEMBL document CHEMBL1157539, “Thousands of chemical starting points for antimalarial lead identification” (Nature, 2010)

These compounds were tested on Plasmodium falciparum (assay: GSK_TCMDC: Inhibition of Plasmodium falciparum 3D7 in whole red blood cells, using parasite LDH activity as an index of growth. Test compounds present at 2uM).
Assay type: functional
`Cl.c1ccc(-c2ccc3c(Nc4ccc5[nH]ncc5c4)ccnc3c2)nc1` was tested, and the Inhibition was 100%. Work on `O=C(O)C(F)(F)F.O=C1CCCN1CCCNCc1cccc(-c2ccc(-c3nc4cc(C(F)(F)F)ccc4[nH]3)s2)c1` yielded an Inhibition of 100%. In the case of `COc1ccc(CNCc2cccc(-c3csc(-c4nc5ccccc5[nH]4)c3)c2)cc1.O=C(O)C(F)(F)F`, the Inhibition was 100%. For `O=C(O)C(F)(F)F.O=[N+]([O-])c1cccc(CNCC2CCN(CC3CCCCC3)CC2)c1`, the Inhibition was 90%. `O=S(=O)(c1ccc(Cl)cc1Cl)N1CCCCC(c2ccc(C(F)(F)F)cc2)=N1` was tested, and the Inhibition was 100%. `O=C(C=Cc1ccc(Cl)c(Cl)c1)NCCCCCN1CCCC(CCCNS(=O)(=O)c2ccc(Br)cc2)C1` (stereo unspecified) was tested, and the Inhibition was 88%. `O=C(CCOc1ccccc1)NCC1CCCO1` (stereo unspecified) was tested, and the Inhibition was 92%. With `Cn1cncc1CCCN(Cc1ccc(-c2ccc(C(F)(F)F)cc2)cc1)C(=O)Cn1c(CCc2cccc(F)c2F)cc(=O)c2cccnc21` the Inhibition was 85%. `Cc1ccoc1C(=O)Nc1ccc(-c2cccc(-c3nc4cccc(C)c4[nH]3)c2)cc1` was tested, and the Inhibition was 95%. `COc1ccc(-c2cccc(NC(=O)c3ccc(F)cc3)c2)cc1CNC(C)C.O=C(O)C(F)(F)F` was tested, and the Inhibition was 83%. Work on `CC(C)Cn1ncc2c3c(N)nc(N)nc3ccc21` yielded an Inhibition of 94%. For `CCCCCCN1CCC(NCc2ccc(Cl)cc2)CC1.O=C(O)C(F)(F)F`, the Inhibition was 98%. `Cn1cncc1CCN(Cc1ccc(-c2ccc(C(F)(F)F)cc2)cc1)C(=O)Cn1c(CCc2cccc(F)c2F)cc(=O)c2cccnc21` showed an Inhibition of 100%. For `Cl.Nc1c(C(=O)NCCCCN2CCN(c3nsc4ccccc34)CC2)sc2ccccc12`, the Inhibition was 86%. `C=CCn1c(Sc2ccc(C#N)c([N+](=O)[O-])c2)nnc1-c1ccc(Cl)cc1` was tested, and the Inhibition was 97%. For `O=C(CC1CCCC1)N(Cc1ccc(-c2ccc(CNC3Cc4ccccc4C3)cc2)cc1)CC1CCCCN1.O=C(O)C(F)(F)F` (stereo unspecified), the Inhibition was 88%. Work on `COc1ccc(-c2ccc(CNCc3ccc(F)cc3)cc2)cc1S(=O)(=O)NCCN1CCCC1.O=C(O)C(F)(F)F` yielded an Inhibition of 98%. `Cc1ccc(N2CCN(C(=O)c3cccc(-c4cncc5nc(-c6ccco6)n(C)c45)c3)CC2)nc1` showed an Inhibition of 94%. `CCCN(Cc1ccc(OCC)cc1)Cc1cc(=O)c2cc(Cl)ccc2[nH]1` showed an Inhibition of 82%. In the case of `O=CO.O=S1(=O)NCc2ccc(Nc3nccc(Nc4ccc5c(cnn5Cc5ccccc5)c4)n3)cc21`, the Inhibition was 94%. With `Cc1cc(Nc2ncc(C#N)c(Nc3ccccc3C(N)=O)n2)ccc1N1CCN(C)CC1.Cl` the Inhibition was 94%. Compound `O=C(NCCN1CCOCC1)c1csc(C2CCCN(C(=O)c3ccc(O)c(-c4cc(Cl)cc(Cl)c4)c3)C2)n1` (stereo unspecified) has an Inhibition of 97%. `CC(C)N(Cc1cnc2nc(N)nc(N)c2n1)c1ccc(Cl)c(Cl)c1` gave an Inhibition of 100%. With `CCN(CC)/C(=N/C(=N)Nc1ccc(Br)cc1)NCCCCCCN/C(=N\C(=N)Nc1ccc(Br)cc1)N(CC)CC` the Inhibition was 96%. For `COc1ccc(-c2cccc(NC(=O)c3ccc(Cl)cc3)c2)cc1CN1CCCN(C)CC1.O=C(O)C(F)(F)F`, the Inhibition was 100%. `Nc1c2ccccc2nc2cc(Cl)ccc12` showed an Inhibition of 100%. In the case of `COc1ccc(CNCc2cccc(-c3cccc(-c4nc5cccc(C)c5[nH]4)c3)c2)cc1.O=C(O)C(F)(F)F`, the Inhibition was 100%. Work on `COc1ccc(-n2nc(C)c3c2NC(=O)CC3c2ccccc2OCc2ccc(F)cc2)cc1` (stereo unspecified) yielded an Inhibition of 93%. `COc1ccc(CCNC(=O)c2ccccc2O)cc1-c1ccc(C(C)(C)C)cc1` showed an Inhibition of 95%. `Cc1sc(NC(=O)Cc2cccc(C(F)(F)F)c2)nc1-c1cccc(Cl)c1` was tested, and the Inhibition was 100%. `CN(c1ccc(NC(=O)Nc2cc(C(C)(C)C)on2)cc1)c1ccnc(NCCOC(=O)Nc2cc(C(C)(C)C)on2)n1.O=C(O)C(F)(F)F` showed an Inhibition of 100%. `Cl.Oc1cc(-c2nc(C3(CNCc4ccc(Cl)cc4)CCCCC3)[nH]c2-c2ccncc2)ccc1Cl` was tested, and the Inhibition was 100%. Compound `O=C(NC1CCCCN(Cc2ccc3c(c2)OCCO3)C1)c1cc(-c2ccccc2F)cs1.O=C(O)C(F)(F)F` (stereo unspecified) has an Inhibition of 92%. Work on `Cc1cc(N/N=C/c2cccc([N+](=O)[O-])c2)c2ccc(F)cc2n1` yielded an Inhibition of 100%. With `O=C(Nc1cccc(-c2cccc(-c3nc4cc(C(F)(F)F)ccc4[nH]3)c2)c1)c1cccnc1Cl` the Inhibition was 95%. With `Cc1ccc(Cn2ncc(N3CC(C)NC(C)C3)c(Cl)c2=O)cc1NC(=O)Nc1ccc(-c2ccccc2)cc1.O=C(O)C(F)(F)F` (stereo unspecified) the Inhibition was 100%.
